Experimental data reported in PubChem BioAssay (NCI).
The panel holds about 79,000 compounds, 15% with a hit somewhere; the sample as a whole holds those more often. Unmarked numbers belong to inactive results. The source made the active and inactive calls. Rule as the data show it: active = growth inhibition above about 70%; inactive = the rest.

What was measured:
[1] = NCI Yeast Anticancer Drug Screen. Data for the rad50 strain (AID 155);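 also: 0% = growth of vehicle-only cultures of the same strain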; settings: S. cerevisiae rad50 strain growth inhibition, active compounds read high
In short: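 Compounds were tested on a yeast strain with an engineered DNA damage repair alteration; the reported value is growth inhibition normalised to vehicle treatment.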

[2] = NCI Yeast Anticancer Drug Screen. Data for the mec2-1 strain (AID 157); settings: S. cerevisiae mec2-1 strain, active compounds read high
In short: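 mec2-1 yeast strain, carrying an alteration in DNA damage repair or cell cycle control, was exposed to compounds; growth inhibition was measured relative to vehicle-treated controls.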

[3] = NCI Yeast Anticancer Drug Screen. Data for the sgs1 mgt1 strain (AID 161);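 also: 0% = growth of cultures given vehicle only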; settings: S. cerevisiae sgs1 mgt1 strain, active compounds read high
In short: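 Compounds are added to genetically altered yeast, and growth is compared with cultures given vehicle alone to give percent inhibition.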

[4] = NCI Yeast Anticancer Drug Screen. Data for the cln2 rad14 strain (AID 165);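 also: 0% = growth equal to vehicle treated cultures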; settings: S. cerevisiae cln2 rad14 strain, active compounds read high
In short: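 Yeast carrying cln2 and rad14 alterations (cell cycle control and DNA damage repair) were exposed to compounds. Growth inhibition was measured against vehicle-treated controls.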

[5] = NCI Yeast Anticancer Drug Screen. Data for the bub3 strain (AID 167); settings: S. cerevisiae bub3 mutant strain, active compounds read high
In short: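 Growth of a checkpoint-deficient yeast mutant is measured after compound exposure. Values represent inhibition relative to vehicle.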

[6] = NCI Yeast Anticancer Drug Screen. Data for the mlh1 rad18 strain (AID 175); settings: S. cerevisiae mlh1 rad18 strain growth inhibition, active compounds read high
In short: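 Growth inhibition of the yeast strain was measured after compound exposure and expressed relative to vehicle-treated controls. The strain carries defined defects in DNA damage repair.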

[7] = at 5.0 µM (retest, dose inferred, filed as 0.5)
[8] = at 50.0 µM (retest, dose inferred, filed as 5.0)

Compound | growth inhibition [1, 7] [%] | growth inhibition [1, 8] | growth inhibition ([1]; at 50.0 µM) | growth inhibition [2, 7] [%] | growth inhibition [2, 8] | growth inhibition ([2]; at 50.0 µM) | growth inhibition [3, 7] [%] | growth inhibition [3, 8] | growth inhibition ([3]; at 50.0 µM) | growth inhibition [4, 7] [%] | growth inhibition [4, 8] | growth inhibition ([4]; at 50.0 µM) | growth inhibition [5, 7] [%] | growth inhibition [5, 8] | growth inhibition ([5]; at 50.0 µM) | growth inhibition [6, 7] [%] | growth inhibition [6, 8] | growth inhibition ([6]; at 50.0 µM)
Cn1cnc([N+](=O)[O-])c1Sc1nc2ccccc2s1 | 57 | 96% (active) | 91.3% (active) | 38 | 98% (active) | 92.3% (active) | 51 | 97% (active) | 92.1% (active) | 35 | 74% (active) | 90.7% (active) | 45 | 97% (active) | 91.4% (active) | 64 | 98% (active) | 90% (active)
CN(C)c1ccc(C2CC(C)(N3CCCC3)Oc3cc4c(cc32)OCO4)cc1 (stereo not given) | 23 | 42% | 17.1% | 2 | 24% | 5% | -10 | 43% | 13.3% | 9 | 50% | 23.9% | 11 | 84% (active) | 26.9% | 12 | 32% | 33.5%
C/C(=N\N=C(N)N)c1ccc2c(c1)Cc1cc(/C(C)=N/N=C(N)N)ccc1-2 | 42 | 98% (active) | 87.8% (active) | 40 | 99% (active) | 88.8% (active) | 39 | 99% (active) | 84.7% (active) | 43 | 99% (active) | 87.2% (active) | 52 | 98% (active) | 83.3% (active) | 54 | 98% (active) | 90% (active)
COC(=O)C1(C)CCCC2(C)C3CCC4CC3(C=C4CO)CCC12 (stereo not given) | 32 | 96% (active) | 53% | 24 | 98% (active) | 43.1% | 35 | 99% (active) | 86.5% (active) | 36 | 91% (active) | 73.5% (active) | 24 | 98% (active) | 80.7% (active) | 41 | 98% (active) | 50.4%
OCCN=C1c2ccccc2C2C(c3ccccc31)C1c3ccccc3C(=NCCO)c3ccccc3C21 (stereo not given) | -9 | 13% | 46.8% | -4 | -8% | 29.8% | 6 | 6% | 37.4% | 4 | 18% | 31.1% | -6 | 6% | 40.5% | 3 | 47% | 82% (active)
O=C(/C(=C/c1ccc2c(c1)OCO2)c1ccccc1)c1ccc(OCCN2CCCC2)cc1 | -2 | -4% | 34.9% | 3 | -8% | 58.5% | -3 | -16% | 31.1% | -2 | -8% | 12.8% | -7 | -1% | 3.45% | 5 | 19% | 7.35%
O=Cc1ccc(O)cc1O | 8 | 24% | 58.5% | 8 | 16% | 29.6% | 7 | 15% | 25.8% | 4 | 14% | -38.6% | 7 | 10% | 55.4% | 1 | 13% | 59%
O=C(CCc1ccccc1)COC(=O)c1ccc([N+](=O)[O-])cc1 | -13 | -14% | -10.4% | -2 | -25% | 3.45% | -6 | 8% | -3.6% | -26 | -14% | 10.9% | -1 | -7% | 55% | -15 | -23% | 16.4%
COc1c(Br)c(=O)n(C)c(=O)n1C | -11 | 99% (active) | 89% (active) | -10 | 99% (active) | 87.8% (active) | -29 | 98% (active) | 91.2% (active) | -4 | 99% (active) | 88.3% (active) | -26 | 99% (active) | 89.2% (active) | -11 | 99% (active) | 89% (active)
CCC[CH2][Ge]([CH2]CCC)([CH2]CCC)[O]C(=O)CC(=O)c1ccccc1 | 10 | 62% | 53.3% | -3 | 65% | 45.1% | 6 | 41% | 32.2% | 1 | 20% | 43.5% | -17 | 27% | 79.5% (active) | -1 | 46% | 67.4%
